Our source for the z-score and composite z-score values is PubChem BioAssay.

Assay [1] can be described thus: resazurin metabolic signal in HepG2 cells – cell-based, resazurin fluorescence, 24 h, PK04 Diversity Set, profiling panel (AID 1172). Further: test concentration not given here. The note with it: HepG2 viability, higher = more signal. (In general: The colour change of resazurin is a common sign of viable cells or microbes.)
A short description of assay [2]: budding yeast growth changes without added modifier – OD600, strain BY4716, 24 h, basal condition, primary screen (AID 1173). The note with it: S. cerevisiae BY4716 growth, OD600, 24 h; higher = more signal, called active from +8 up or from −8 down.
A short description of assay [3]: viability profiling in MM1S myeloma cells – cell-based, resazurin fluorescence, basal, 24 h, PK04 Diversity Set, profiling panel (AID 1174).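 Further: MM1S multiple myeloma cell line; test concentration not given here.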 Conditions: higher = more signal, called active from +8 up or from −8 down.
Assay [4] concerns the target Dihydroorotate dehydrogenase (quinone), mitochondrial (Plasmodium falciparum (isolate 3D7)) (UniProt Q08210). In words: inhibition of P. falciparum DHODH – biochemical, C-terminal His tag, absorbance 600 nm, primary screen (AID 1175).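 Further: recombinant parasite enzyme with a five histidine tag at its C terminus; test concentration not given here.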 Conditions: PfDHODH enzyme, DCIP absorbance 600 nm; higher = more signal, called active from +8 up or from −8 down.
Assay [5] can be described thus: inhibition of PAO1 biofilm formation – strain PAO1, LB-PBS medium, absorbance 600 nm, primary screen (AID 1176). Further: test concentration not given here. Conditions: P. aeruginosa PAO1 growth/biofilm, A600, 12 h; higher = more signal.
Assay [6] in a line: growth modulation of vineyard yeast isolate – strain RM11-1a, OD600, basal, 24 h, primary screen (AID 1177).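 Further: cultures grown under basal conditions with no added stressor; test concentration not given here.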 Conditions: S. cerevisiae RM11-1a growth, OD600, 24 h; higher = more signal, called active from +8 up or from −8 down.
Assay [7] is described as follows: growth of efflux-deficient E. coli DRC39 – strain DRC39, OD650, 24 h, E. coli filamentation inducers, primary screen (AID 1178).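 Further: growth measured as culture turbidity by optical density at 650 nm; test concentration not given here.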 Conditions: E. coli DRC39 acrAB, higher = more signal, called active from +8 up or from −8 down.
A short description of assay [8]: growth of efflux-deficient E. coli DRC39 – strain DRC39, OD650, 48 h, E. coli filamentation inducers, primary screen (AID 1179).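 Further: screen aims at cell division blockers that make cells filament.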 The note with it: E. coli DRC39 delta-acrAB growth, higher = more signal, called active from +8 up or from −8 down.
Assay [9] is described as follows: viability profiling in RPMI8226 myeloma cells – cell-based, resazurin fluorescence, basal, 24 h, PK04 Diversity Set, profiling panel (AID 1180).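 Further: RPMI8826 multiple myeloma cell line at 5000 cells per well; test concentration not given here.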 Conditions: higher = more signal.
Assay [10] concerns the target E3 ubiquitin-protein ligase XIAP (Homo sapiens) (UniProt P98170). In words: small molecules binding XIAP protein – biophysical, small-molecule microarray, fluorescence 635 nm, primary screen (AID 1181).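 Further: score merges 667 nm emission and signal to noise over triplicate slides.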 Conditions: higher = more signal.

The source made the active and inactive calls. Unless noted, how the calls were made is not given here.

Sequence of E3 ubiquitin-protein ligase XIAP (Homo sapiens) (P98170 whole entry, looked up): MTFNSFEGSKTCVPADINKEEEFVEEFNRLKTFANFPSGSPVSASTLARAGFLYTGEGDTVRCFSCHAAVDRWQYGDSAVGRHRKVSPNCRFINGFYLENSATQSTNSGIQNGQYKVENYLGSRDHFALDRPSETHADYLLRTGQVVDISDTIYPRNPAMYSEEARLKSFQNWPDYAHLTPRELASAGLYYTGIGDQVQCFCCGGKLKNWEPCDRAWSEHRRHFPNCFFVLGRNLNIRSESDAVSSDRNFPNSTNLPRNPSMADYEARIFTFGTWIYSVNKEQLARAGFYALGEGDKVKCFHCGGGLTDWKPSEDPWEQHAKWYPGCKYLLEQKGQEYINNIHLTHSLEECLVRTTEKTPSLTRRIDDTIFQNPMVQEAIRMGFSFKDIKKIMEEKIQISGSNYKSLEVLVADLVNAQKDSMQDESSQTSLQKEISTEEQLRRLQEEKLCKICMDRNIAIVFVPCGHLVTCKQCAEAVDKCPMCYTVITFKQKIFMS
Sequence of Dihydroorotate dehydrogenase (quinone), mitochondrial (Plasmodium falciparum (isolate 3D7)) (Q08210 whole entry, looked up): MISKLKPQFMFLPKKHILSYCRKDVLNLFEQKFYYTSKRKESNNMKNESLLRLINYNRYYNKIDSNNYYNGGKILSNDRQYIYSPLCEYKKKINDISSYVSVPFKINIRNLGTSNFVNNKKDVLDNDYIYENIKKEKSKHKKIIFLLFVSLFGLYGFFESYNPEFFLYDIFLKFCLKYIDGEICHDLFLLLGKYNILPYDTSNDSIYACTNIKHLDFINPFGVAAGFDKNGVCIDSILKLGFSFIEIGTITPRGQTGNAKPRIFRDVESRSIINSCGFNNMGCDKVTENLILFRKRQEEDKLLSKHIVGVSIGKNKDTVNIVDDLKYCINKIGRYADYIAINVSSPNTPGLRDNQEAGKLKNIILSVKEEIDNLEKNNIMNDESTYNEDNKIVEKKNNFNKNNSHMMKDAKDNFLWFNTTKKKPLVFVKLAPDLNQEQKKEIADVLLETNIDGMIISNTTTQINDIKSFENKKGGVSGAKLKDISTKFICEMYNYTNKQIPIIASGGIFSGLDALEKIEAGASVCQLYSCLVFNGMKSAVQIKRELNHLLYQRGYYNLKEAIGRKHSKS

On to `CO[C@H]1COC(=O)[C@@H](C)COC(=O)[C@H](COCc2ccccc2)NC(=O)CC=C[C@H]1C`, for which the z-score is -0.238 in assay [1]; -1.58 (inactive) in [2]; 0.671 (inactive) in [3]; -0.543 (inactive) in assay [5]; 0.085 (inactive) in assay [6]; 1.05 (inactive) in assay [7]. The values for the z-score in [8] and in [9] were -0.997 (inactive) and 0.267, respectively. In addition, the composite z-score in [4] is 0.604 (inactive); in assay [10], 0.227.

Turning to `CO[C@@H]1COC(=O)[C@H](CCSC)NC(=O)CC=C[C@@H](C)COC(=O)CCC[C@H]1C`, the z-score was 1.09 in assay [1]; -0.509 (inactive) in assay [2]; -0.11 (inactive) in assay [3]; -0.892 (inactive) in [5]; 0.0665 (inactive) in assay [6]; 0.104 (inactive) in [7]. Also, the z-score in assay [8] is 0.156 (inactive); in assay [9] it was 0.53. For the same compound, the composite z-score is -0.555 (inactive) in assay [4] and 0.871 in assay [10].

For `CC1O[C@H]2C3=C(C(=O)[C@@H]4O[C@@H]4[C@H]3O)[C@@H]1C1[C@@H](C)OC=C3[C@H](O)C4O[C@@H]4C(=NOCc4ccccc4)[C@]312` (stereo not given in full), the z-score in assay [1] was -1.04; in assay [2] it was -0.456 (inactive); in assay [3] it was -4.85 (inactive); in assay [5], -0.364 (inactive); in assay [6] it was 0.543 (inactive); in assay [7] it was 0.158 (inactive). The z-score in [8] was -0.123 (inactive); in [9], -2.84. Further, the composite z-score is 0.0953 (inactive) in assay [4] and 0.215 in assay [10].

`C[C@@H]1C=CCC(=O)OC[C@H]2O[C@@H](C=C[C@@H]2O)[C@H](C)C=CCC(=O)OC1`: the z-score was -0.444 in assay [1]; -1.03 (inactive) in assay [2]; 0.324 (inactive) in assay [3]; 0.565 (inactive) in [5]; -2.26 (inactive) in assay [6]; 0.577 (inactive) in assay [7]. Further, the results for the z-score in assay [8] and in [9] were 0.205 (inactive) and -0.667, respectively. Moreover, the composite z-score in assay [4] is -0.793 (inactive); in assay [10], -0.0826.

Take `CC(=O)OC[C@H]1OC(ON=CC[C@@H]2C=C[C@H](OC(C)=O)[C@@H](COC(C)=O)O2)[C@H](OC(C)=O)[C@@H](OC(C)=O)[C@@H]1OC(C)=O` (stereo not given in full): the z-score in assay [1] is 0.186; in [2] it was 0.352 (inactive); in assay [3], -0.919 (inactive); in assay [5], -0.0903 (inactive); in assay [6], -0.618 (inactive); in assay [7] it was 0.938 (inactive). In addition, the figures for the z-score in assay [8] and in assay [9] were 0.583 (inactive) and 0.169, respectively. The composite z-score was -0.753 (inactive) in assay [4] and 0.0982 in [10].

For `CC(C)=CCCC(C)=CCON=C1C[C@@H](O)[C@@H](O)[C@@H]2[C@@H]3C(=O)N(c4ccc(F)cc4F)C(=O)[C@@H]3CC[C@H]12`, the z-score in assay [1] is 0.844; in assay [2], -2.97 (inactive); in assay [3], 0.257 (inactive); in assay [5] it was 0.671 (inactive); in [6], -0.777 (inactive); in assay [7] it was 0.375 (inactive). The z-score in assay [8] was 0.438 (inactive); in assay [9], 1.32. For the same compound, the composite z-score is -1.42 (inactive) in [4] and -0.0939 in assay [10].

In the case of `CC(C)CON=C1C[C@@H](O)[C@@H](O)[C@@H]2[C@@H]3C(=O)N(C(C)(C)C)C(=O)[C@@H]3CC[C@H]12`, the z-score was -0.184 in [1]; 0.528 (inactive) in [2]; -0.426 (inactive) in assay [3]; -0.613 (inactive) in [5]; -0.131 (inactive) in [6]; 0.366 (inactive) in assay [7]. Further, the results for the z-score in assay [8] and in assay [9] were 0.476 (inactive) and -0.246, respectively. Further, the figures for the composite z-score in assay [4] and in [10] were 0.15 (inactive) and -0.102, respectively.

For the compound `CC(CCN1CCc2nc(-c3ccccc3)c(-c3ccccc3)cc2C1)=NOC[C@@H](O)COCc1ccco1`, the z-score in assay [1] was -1.2; in assay [2] it was -2 (inactive); in [3], -1.88 (inactive); in assay [5], -0.0417 (inactive); in assay [6], 0.358 (inactive); in [7] it was 0.943 (inactive). Moreover, the z-score is 1.14 (inactive) in assay [8] and -1.31 in assay [9]. Moreover, the composite z-score in assay [4] is -0.727 (inactive); in assay [10], 0.239.

With `CCCNC(=O)OC[C@H]1O[C@H](CCON=C(C)CCC(=O)OC[C@H]2O[C@H](c3ccccc3)C=C[C@@H]2Oc2ccc(OC)cc2)C=C[C@@H]1Oc1ccc(OC)cc1`, the z-score is 0.704 in assay [1]; 0.195 (inactive) in assay [2]; 0.205 (inactive) in assay [3]; 0.0525 (inactive) in [5]; 0.17 (inactive) in assay [6]; 0.629 (inactive) in assay [7]. Moreover, the results for the z-score in assay [8] and in assay [9] were 0.363 (inactive) and 1.31, respectively. Moreover, the composite z-score in assay [4] was -1.13 (inactive); in assay [10] it was -0.171.

As to `CCOC(=O)[C@H](CC(C)C)NC(=O)CCC1CC(OC(=O)NCc2ccc3c(c2)OCO3)CC2(CCCC(COC(=O)NCC(c3ccccc3)c3ccccc3)O2)O1` (stereo not given in full), the z-score is 0.842 in [1]; 0.724 (inactive) in assay [2]; 0.56 (inactive) in [3]; -0.306 (inactive) in assay [5]; 0.786 (inactive) in assay [6]; 0.304 (inactive) in assay [7]. Also, the values for the z-score in assay [8] and in assay [9] were 0.321 (inactive) and 0.509, respectively. The composite z-score in assay [4] is 0.125 (inactive); in [10] it was -0.17.

On to `CSCC[C@@H]1NC(=O)CC=C[C@@H](C)COC(=O)[C@@H](C)COC1=O`, for which the z-score is 0.414 in [1]; -0.739 (inactive) in assay [2]; 0.574 (inactive) in assay [3]; -0.708 (inactive) in assay [5]; -0.24 (inactive) in [6]; 0.422 (inactive) in assay [7]. Moreover, the z-score in [8] was -0.962 (inactive); in [9], 0.249. In addition, the composite z-score in [4] was 0.0037 (inactive); in [10], -0.0525.

Take `C#CCCCON=C1C[C@@H](O)[C@@H](O)[C@@H]2[C@@H]3C(=O)N(c4ccc(F)cc4F)C(=O)[C@@H]3CC[C@H]12`: the z-score is 0.63 in assay [1]; -0.98 (inactive) in [2]; 0.475 (inactive) in assay [3]; 0.577 (inactive) in [5]; -1.67 (inactive) in [6]; 0.335 (inactive) in assay [7]. Besides, the results for the z-score in assay [8] and in assay [9] were 0.537 (inactive) and 0.817, respectively. Moreover, the composite z-score in [4] is -0.31 (inactive); in [10], 0.199.

For `CC(C)=CCCC(C)=CCON=C1C[C@@H](O)[C@@H](O)[C@@H]2[C@@H]3C(=O)N(c4cccc(Oc5ccccc5)c4)C(=O)[C@@H]3CC[C@@H]12`, the z-score was 0.171 in [1]; -1.86 (inactive) in assay [2]; 0.815 (inactive) in assay [3]; 0.0001 (inactive) in assay [5]; -0.556 (inactive) in assay [6]; 0.615 (inactive) in [7]. Besides, the z-score in [8] is -0.923 (inactive); in [9], -0.198. Moreover, the composite z-score is -2.48 (inactive) in assay [4] and 0.0368 in [10].
